Among all 1,100 compounds or so, about 340 (31%) were called active. Inconclusive results (about 40%) are left out. Calls follow the shape of the dose curve; as a rule, active = well fitted inhibition curve with a large enough effect; inconclusive = small, poorly fitted or top-dose-only effect; inactive = flat fitted curve, though single readings scatter. The list is a sample of the results.
target: Phosphatidylinositol 5-phosphate 4-kinase type-2 alpha (Homo sapiens) (UniProt P48426); experiment: qHTS for Inhibitors of PI5P4K: Confirmation in Primary Assay; details: PI5P4Kalpha enzyme, ADP-Glo luminescence, 60 min; series mostly up to 76.9 µM; activity change, negative = inhibition: at the top concentration; also: nearly all actives have a fitted effect of over 65% in size
Outline: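 Hits from a qHTS screen were retested in the same PI5P4Kα ADP-Glo format: 5 microM ATP, HEPES pH 7.4 buffer with CHAPS and EGTA, 60 min room-temperature reaction, single end-point luminescence read.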
% is scaled to controls: 0 for no effect and ±100 for the full control effect; potency is read from the fitted curve at half-maximal effect.

Chain of Phosphatidylinositol 5-phosphate 4-kinase type-2 alpha (Homo sapiens) (P48426 whole entry, looked up): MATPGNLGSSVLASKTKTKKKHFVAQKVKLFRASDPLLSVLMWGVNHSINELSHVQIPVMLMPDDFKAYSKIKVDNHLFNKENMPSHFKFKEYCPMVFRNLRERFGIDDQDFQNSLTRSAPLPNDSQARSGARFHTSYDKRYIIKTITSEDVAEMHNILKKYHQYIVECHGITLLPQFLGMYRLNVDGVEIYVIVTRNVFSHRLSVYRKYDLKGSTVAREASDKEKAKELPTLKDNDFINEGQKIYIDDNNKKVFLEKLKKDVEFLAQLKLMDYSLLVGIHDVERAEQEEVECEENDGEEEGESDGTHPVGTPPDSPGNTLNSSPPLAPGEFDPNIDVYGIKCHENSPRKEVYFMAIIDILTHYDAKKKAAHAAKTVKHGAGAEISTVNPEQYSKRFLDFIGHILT

| SMILES | activity change, negative = inhibition | Potency |
| --- | --- | --- |
| O=C(c1ccco1)N1CCN(C(=O)c2ccc(-c3ccc([N+](=O)[O-])cc3)o2)CC1 | -22.3% (inactive) | – |
| CCCCNC(=O)C1(C)CCC(=O)N1c1cc(C(C)(C)C)nn1C (configuration not stated) | 4.31% (inactive) | – |
| COc1cccc(C2CC(=O)N3CN(c4cccc(Cl)c4C)CSC3=C2C#N)c1OC (configuration not stated) | – | 39.8 µM (active) |
| O=C(c1ccccc1)c1ccc2nc(-c3ccco3)c(-c3ccco3)nc2c1 | – | 4.47 µM (active) |
| O=C(Nc1ccc2nc(-c3ccco3)c(-c3ccco3)nc2c1)N1CCN(c2ccccn2)CC1 | – | 11.2 µM (active) |
| Cc1cc2nc(-c3ccco3)c(Cc3cccc(F)c3)n2c(C)c1Br | – | 6.31 µM (active) |
| COCCn1nnnc1C(c1cc2cc(OC)c(OC)cc2[nH]c1=O)N1CCN(c2ccc(O)cc2)CC1 (configuration not stated) | -13.5% (inactive) | – |
| CCc1nnc(NC(=O)c2cc(-c3ccco3)nc3ccccc23)s1 | – | 3.55 µM (active) |
| CCOC(=O)Nc1ccc(NCc2ccc(F)cc2)nc1N | – | 31.6 µM (active) |
| N#Cc1c(SCC(=O)Nc2nc3ccc(Br)cc3s2)sc2c(O)cc(=O)[nH]c12 | – | 4.47 µM (active) |
| CC(C)OC(=O)c1c(NS(=O)(=O)c2ccccc2)sc2c1CCCC2 | 1.37% (inactive) | – |
| O=C(Cn1cnc2scc(-c3cccc([N+](=O)[O-])c3)c2c1=O)NCc1ccco1 | – | 11.2 µM (active) |
| COc1ccc(S(=O)(=O)Nc2ccc3c(c2)CCC3)cc1 | 4.59% (inactive) | – |
| Cc1ccccc1CNC(=O)c1ccc2nc([C@@H]3O[C@H](CO)[C@H](O)[C@H](O)[C@H]3O)[nH]c2c1 | 1.11% (inactive) | – |
| O=C(O)c1cc2c(N3CCC(Cc4ccccc4)CC3)ncnc2s1 | – | 3.98 µM (active) |
| CCc1nnc(NC(=O)c2cc(-c3ccc(C)o3)nc3ccccc23)s1 | -23.9% (inactive) | – |
| CCC1CCCCN1C(=O)Cn1nc([N+](=O)[O-])c(Cl)c1C (configuration not stated) | -4.34% (inactive) | – |
| CCS(=O)(=O)Nc1ccc(-c2nc3cccnc3s2)cc1 | – | 22.4 µM (active) |
| CNC(=O)COC(=O)c1cc(-c2ccco2)nc2ccccc12 | – | 12.6 µM (active) |
| Cc1ccc([N+](=O)[O-])cc1Nc1nc(N2CCOCC2)nc(N2CCOCC2)n1 | 2.38% (inactive) | – |
| CCOC(=O)C1(C)CCCN(C(=O)c2ccccc2C(F)(F)F)C1 (configuration not stated) | -4.14% (inactive) | – |
| c1ccc(CNc2nc(NCC3CC3)nc3cc(-c4ccccc4)sc23)cc1 | – | 12.6 µM (active) |
| O=C(NC1CC1)C1=C[C@@H](c2c[nH]c3ccccc23)C[C@@H](OCc2ccc(CO)cc2)O1 | -4.48% (inactive) | – |

| SMILES | activity change, negative = inhibition | Potency |
| --- | --- | --- |
| CCOc1ccc(Cl)cc1S(=O)(=O)n1cnc2ccccc21 | 11% (inactive) | – |
| COc1cc(=O)[nH]c(=O)n1C(=O)Cc1ccccc1 | 0.157% (inactive) | – |
| CC1CCN(C(=O)c2ccc(COc3ccccc3Cl)o2)CC1 | -1.87% (inactive) | – |
| C#CCN1C(=O)S/C(=C\c2ccc(-c3ccc(C(=O)O)cc3C)o2)C1=O | – | 12.6 µM (active) |
| COC(=O)Nc1ccc(S(=O)(=O)N2CCC(C(=O)N3CCC(C)CC3)CC2)cc1 | -3.71% (inactive) | – |
| O=C(O)CCC(=O)N1CCC(n2nnc3cc(C(F)(F)F)ccc32)CC1 | 0.897% (inactive) | – |
| O=C(OCC(=O)N1N=C(c2ccc(Cl)cc2)CC1c1ccco1)c1cccnc1 (configuration not stated) | -24.6% (inactive) | – |
| CSc1ncccc1C(=O)Nc1ccc(OC(F)(F)F)cc1 | 11.7% (inactive) | – |
| O=C(CC1C(=O)NCCN1CC1CCCCC1)NCc1cc(F)ccc1F (configuration not stated) | -5.29% (inactive) | – |
| Cc1ccc(C)c(OC(C)C(=O)Nc2ccc(S(=O)(=O)Nc3nccs3)cc2)c1 (configuration not stated) | -10.6% (inactive) | – |
| Cc1ccc(S(=O)(=O)N(C(=O)c2ccco2)c2cc3sc(=O)oc3c3ccccc23)cc1 | -5.53% (inactive) | – |
| CC(C)C(=O)N1CCN(c2ccccc2NC(=O)c2ccco2)CC1 | -2.64% (inactive) | – |
| CCn1c(CC(=O)Nc2ccccc2F)nnc1SCC(=O)NC1CCCCC1 | 1.05% (inactive) | – |
| COc1ccc(-c2nnn(CC(=O)N(CC(=O)NC3CCCC3)c3ccccc3)n2)cc1OC | 0.286% (inactive) | – |
| Cc1ccc(C)c(C2=NNC(=NCc3ccccc3)SC2)c1 | -10.7% (inactive) | – |
| CC(C)N(CCC(=O)c1ccc2ccccc2c1)Cc1ccccc1 | -9.41% (inactive) | – |
| CCc1nnc(NC(=O)c2ccc(S(C)(=O)=O)cc2)s1 | -2.39% (inactive) | – |
| Cc1nnc(-c2ccccc2)nc1N(C)C | -3.17% (inactive) | – |
| COc1ccc(C2=NCCn3nc4cc(OC)ccc4c32)cc1 | -6.76% (inactive) | – |
| O=C(c1ccc2nc(-c3ccco3)c(-c3ccco3)nc2c1)N1CCN(c2ncccn2)CC1 | – | 12.6 µM (active) |
| NS(=O)(=O)c1ccc2c(c1)C1C=CCC1C(C1CC=CCC1)N2 (configuration not stated) | – | 28.2 µM (active) |
| CN(CC(=O)Nc1c(Cl)cccc1Cl)C(=O)c1cccc(-n2cccc2)c1 | – | 14.1 µM (active) |
| Cc1cccc2cc(CN(Cc3cccnc3)C(=S)NCCCN(C)C)c(=O)[nH]c12 | 0.897% (inactive) | – |

| SMILES | activity change, negative = inhibition | Potency |
| --- | --- | --- |
| CCOC(=O)C1=C(CC)Nc2ccccc2N=C1NC(=O)c1ccc(S(=O)(=O)N(C)C)cc1 | 2% (inactive) | – |
| Cc1cccc(N=c2oc3cc(O)ccc3cc2C(N)=O)c1 | – | 14.1 µM (active) |
| CC(Oc1ccc(F)cc1)C(=O)N1CCN(c2ncccn2)CC1 (configuration not stated) | 0.356% (inactive) | – |
| Cc1ccc(-c2cc3c(n2-c2ccc(C(=O)O)cc2)CCCC3=O)cc1 | – | 15.8 µM (active) |
| COc1ccccc1Cc1c(-c2ccco2)nc2cc(C)c(Br)c(C)n12 | -23.8% (inactive) | – |
| Nc1sc2c(c1C(=O)c1ccccc1)CCCC2 | -22.2% (inactive) | – |
| COc1cc2nc(COc3ccccc3[N+](=O)[O-])oc(=O)c2cc1OC | -3.94% (inactive) | – |
| CCCCCCCCN1C(=O)[C@H](CC(=O)NCc2ccc(C)o2)C[C@@]2(C(=O)OC)CC(C)(C)CC=C12 | -22% (inactive) | – |
| Cc1cc(C)cc(NC(=O)Cn2nnc(C(=O)NCc3ccc(F)cc3)c2N)c1 | -0.223% (inactive) | – |
| COc1ccc(NC(=O)CN(C)C(=O)c2cc(-c3ccco3)nc3ccccc23)cc1 | – | 5.01 µM (active) |
| NS(=O)(=O)c1cc(C(=O)NC2CCSc3ccccc32)ccc1Cl (configuration not stated) | – | 0.891 µM (active) |
| OCCCNc1nccc(-c2cc(Nc3cccc(Cl)c3)ncn2)n1 | – | 14.1 µM (active) |
| Cc1cc(-c2nc3c4c5c(sc4[nH]c(=O)n3n2)CCC5)c(C)o1 | – | 15.8 µM (active) |
| O=C(Nc1cc(S(=O)(=O)N2CCOCC2)ccc1O)c1ccc(NS(=O)(=O)c2ccc(Cl)s2)cc1 | – | 20 µM (active) |
| Cc1sc2ncn(CC(=O)N3CCC(C(N)=O)CC3)c(=O)c2c1S(=O)(=O)N1CC(C)CC(C)C1 (configuration not stated) | -2.16% (inactive) | – |
| COc1ccc2c(c1)c(=O)oc1c(C)c(OCc3cc(C(=O)O)oc3C)ccc12 | – | 17.8 µM (active) |
| O=C(CSc1nc2[nH]c(=O)cc(O)c2s1)Nc1ccc(Cl)c(C(F)(F)F)c1 | -29.7% (inactive) | – |
| NC(=O)c1ccsc1NC(=O)COC(=O)c1ccccc1F | – | 22.4 µM (active) |
| Cc1ccc(CNC(=O)CCS(=O)(=O)c2ccc(Cl)cc2)cc1 | 1.11% (inactive) | – |
| Cc1ccc(NC(=O)CN(C)C(=O)COc2ccc(C(=O)c3ccc(F)cc3)cc2)cc1 | 7.3% (inactive) | – |
| O=C(NCC1CC1)c1ccc(Nc2nc3ccc(Br)cc3[nH]2)cc1 | -15.7% (inactive) | – |

From PubChem BioAssay AID743286 (National Center for Advancing Translational Sciences (NCATS), 2014)
